The whole screen tested about 390,000 compounds, of which about 2,200 (0.56%) were called active. Where a call stands in place of a potency, no number is given. Inconclusive results (about 3%) are left out. This is one part of a sample in which actives are shown more often than they occur. Calls come from the whole dose curve; as a rule, active = well fitted inhibition curve with a large enough effect; inconclusive = small, poorly fitted or top-dose-only effect; inactive = no such curve, though single readings can be large or run the other way.
Potency is the fitted concentration of half-maximal effect.

Sequence of Chromobox protein homolog 1 (Homo sapiens) (P83916 whole entry, looked up): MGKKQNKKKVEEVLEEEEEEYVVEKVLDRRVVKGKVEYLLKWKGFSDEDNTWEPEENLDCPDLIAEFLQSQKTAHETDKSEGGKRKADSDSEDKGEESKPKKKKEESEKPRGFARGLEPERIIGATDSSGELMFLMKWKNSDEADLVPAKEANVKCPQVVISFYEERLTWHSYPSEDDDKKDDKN

The target in the experiment is Chromobox protein homolog 1 (Homo sapiens) (UniProt P83916). The experiment is described as follows: HTS for Inhibitors of HP1-beta Chromodomain Interactions with Methylated Histone Tails. Note: nearly all actives have a fitted effect of over 70% in size. As to conditions: AlphaScreen HP1-beta / biotin-H3K9me3 peptide binding; series mostly up to 114 µM. The text has this:
As our understanding of epigenetics expands, it is becoming clear that players in this field are potential targets for drug development. This area of epigenetic therapy has established applications for the treatment of cancer and neurological diseases. We have been involved in this field for a number of years and have performed high-throughput screens to identify the first small molecule inhibitors of protein methyltransferases. These methyltransferases target multiple substrates, and thus regulate many arms of an epigenetic pathway. The methylation of different substrates often generates docking sites for effector proteins that harbor binding domains (chromo, tudor, PHD, MBT and ANK repeats). It has been proposed that the binding sites generated for different proteins by these post-translational modifcations mediate downstream effects on chromatin. Consistent with this theory, di- and tri-methylation of histone H3K9 facilitates the binding of heterochromatin protein HP1. The HP1 protein harbors a chromodomain that is responsible for the methyl-dependent interaction between HP1 and lysine 9 of histone H3. HP1 was first described in flies as a heterochromatin associated protein that can regulate gene silencing. It harbors a chromodomain that binds H3K9me3. In addition, it harbors a chromoshadow domain that interacts with a large number of proteins that are involved in heterochromatin formation and gene repression. There are three highly related HP1 isoforms. All three variants are associated with pericentric heterochromatin and it is not clear whether they have specific or redundant functions. MPP8 is also involved in the repression of gene in euchromatic regions (unpublished data) and like HP1 its chromodomain binds H3K9me3. MPP8 harbors an ankyrin repeat region that is likely involved in binding and recruiting interacting proteins with transcriptional repressive function, much like the chromoshadow domain of HP1 does. We hypothesize that by inhibiting specific protein-protein interactions we will be able to develop compounds that block a single arm of an epigenetic pathway. The specificity attained by blocking a single protein-protein interaction will be far greater than that attained by blocking the enzyme that regulates one of many interactions. Low-affinity protein-protein interactions (Kd in the single- to double-digit micromolar range) such as those discussed here have been very difficult to assay by traditional techniques such as fluorescence polarization or fluorescence resonance energy transfer. We have developed a sensitive chemiluminescence-based assay (Quinn, et al. 2009), which serves as the starting point for this project. The following is a validation assay to identify lead compounds that can block methyl-dependent protein-protein interactions (specifically HP1-beta), which can be used as probes to analyze these methyl-driven interactions and perhaps even developed into targeted epigenetic therapies. NIH Chemical Genomics Center [NCGC] NIH Molecular Libraries Probe Centers Network [MLPCN] MLPCN Grant: DA031087 Assay Submitter (PI): Mark Bedford, University of Texas, Medical Anderson Cancer Center, TX
To each well, 2 uL of HP1-beta protein (final 50 nM) and 1 uL biotinylated histone peptide trimethylated at Lys9 [b-H3(1-18)K9me3] (final 50 nM) was added in 1x PBS buffer, pH 7.4, containing 0.01% Tween-20 using a nanoliter dispenser. Formation of a protein-peptide complex proceeded at room temperature for 30 min. A Kalypsys pin-tool was employed to transfer 23 nL of library compound solution in DMSO to each well. Aurintricarboxylic acid (ATA) was used as an intraplate control with a 12-point titration in duplicate. Following a 30 min incubation of the protein-peptide complex with compounds at room temperature, a mixture of 40 ug/mL each streptavidin-coated donor and nickel chelate acceptor AlphaScreen beads (final 10 ug/mL) was added in a 1 uL dispense for a final volume of 4 uL. […]
(Alpha assays give light when donor and acceptor beads are brought close together.)
Regarding `COc1ccc(N2C(=O)/C(=C/c3ccco3)C(=O)NC2=S)cc1`, the Potency was 14.1 µM (active).
On to `Nc1nc(NC(=O)/C=C/c2ccc(F)cc2)nn1-c1ccccc1`, for which the Potency result is “inactive”.
The result for `Brc1cc(Br)c(Oc2cc(Br)c(Br)cc2Br)cc1Br` reads “inactive”; that for `O=c1c2ccccc2ccc2ccc(P(=O)(O)O)cc12`, “inactive”; that for `CCn1cc2nc(SCc3ccccc3Cl)n(CCc3ccccc3)c(=O)c2n1`, “inactive”.
The entry for `O=C(Cc1ccccc1[N+](=O)[O-])N1CCN(Cc2ccc3c(c2)OCO3)CC1` is “inactive”; for `Cc1ccsc1/C=N/NC(=O)Cc1cc(=O)[nH][nH]1` it is “inactive”.
The figure for `Cc1cc(C)c2c(c1)NP(=S)(c1ccccc1)N2` (stereo not given) is 50.1 µM (active); for `CN(C(=O)CSc1nc2ccc(NC(=O)COc3ccccc3)cc2s1)c1ccccc1` it is “inactive”.
`Cc1cc2n(n1)C(c1cc(C(C)(C)C)c(O)cc1O)Nc1ccccc1-2` (stereo not given): the Potency result was “inactive”.
The entry for `COc1ccc(CNC(=O)c2cc3c(-c4ccccc4F)nn(C)c3s2)c(OC)c1` is “inactive”; for `CCN(CC)c1ccc(C2C(C(N)=O)=C(C)Nc3nc(SCc4ccccc4)nn32)cc1` (stereo not given) it is “inactive”.
The result for `O=C(c1ccccc1[N+](=O)[O-])N1CCC2(CC1)OCCO2` reads “inactive”; that for `O=C(OCC(=O)c1cccs1)C1=COCCO1`, “inactive”; that for `CCc1ccccc1NC(=O)c1sc2nc3c(cc2c1N)CN(Cc1ccccc1)CC3`, “inactive”.
The figure for `O=C(Cc1ccccc1)N1CCN(C2CCCCCC2)CC1` is 79.4 µM (active).
`CC(=O)c1ccc(OC(=O)N2CCOCC2)cc1`: the Potency entry was “inactive”.
The result for `O=C(CSc1ccccc1)Nc1ccc(C(=O)Nc2cccc(O)c2)cc1` reads “inactive”; that for `c1ccc(CC2CCCCN2)cc1` (stereo not given), “inactive”; that for `O=c1[nH]c(=S)[nH]c(O)c1/C=C1\C=Nc2ccccc21`, “inactive”.
The figure for `O=C(O)C1CSC(c2cccnc2)N1` (stereo not given) is 17.8 µM (active); for `O=C(O)c1cc[c]([Sb](=[O])([OH])[OH])cc1[N+](=O)[O-]` it is 0.794 µM (active); for `CCOC(=O)CNC(=O)N1c2ccccc2Sc2ccccc21` it is “inactive”.
On to `CCOc1ccc(S(=O)(=O)NCc2ccc3c(c2)OCO3)cc1C`, for which the Potency result is “inactive”.
The entry for `Cc1ccc2c(c1)C1CN(C)CCC1N2C(=O)c1ccccc1NS(=O)(=O)c1ccc(F)cc1C` (stereo not given) is “inactive”; for `COc1cc(Cl)ccc1Nc1ncc(C(=O)N2CCN(c3ccccc3OC)CC2)c2ccccc12` it is “inactive”.
The entry for `O=C(Cc1ccc(Cl)cc1)NCCN1CCN(C(=O)Cc2ccc(Cl)cc2)CC1` is “inactive”; for `C[C@H]1CN([C@@H](C)CO)C(=O)Cc2cc(NC(=O)Cc3ccccc3)ccc2O[C@H]1CN(C)S(=O)(=O)c1cccs1` it is “inactive”; for `C=CCOC(=O)c1ccccc1C(=O)OCC=C` it is “inactive”.
The result for `COc1ccccc1CN1CCN(C(=O)Cc2ccccc2)CC1` reads 14.1 µM (active).
Regarding `O=C(COc1ccccc1Cl)Nc1ccc2nc(SCC(=O)N3CCCC3)sc2c1`, the Potency result was “inactive”.
The entry for `CCc1ccc(C2C(C#N)=C(N)Oc3n[nH]c(CC(=O)OC)c32)cc1` (stereo not given) is “inactive”.
In the case of `c1ccc(CCNC2CCCCCC2)cc1`, the Potency result is “inactive”.
The figure for `COc1cccc(N2C(=O)NC(=O)/C(=C\c3ccc([N+](=O)[O-])s3)C2=O)c1` is 31.6 µM (active).
The entry for `CCOCCCNC(=O)c1c(NC(=O)c2nc(SC)ncc2Cl)sc2c1CCCC2` is “inactive”.

The values are drawn from PubChem BioAssay AID540317 (National Center for Advancing Translational Sciences (NCATS), 2011).
